Publication PMC7826789 (International Journal of Molecular Sciences, 2021)

System: MAP3K15
Conditions: Compound Concentration (nM):1000
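Note: KINOMEscan scanMAX binding as percent activity remaining versus control; lower means stronger binding.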

Percent Control, inactive:
Cl.O=S1CCN(Cc2ccc(-c3ccc4ncnc(Nc5ccc(OCc6ccccc6)c(F)c5)c4c3)o2)CC1 [GW576924A] 94%, COc1ccc2[nH]c3c4[nH]c5ccc(OC)cc5c4c4c(c3c2c1)C(=O)NC4=O [GW296115X] 64%, COc1cc2ncnc(Nc3ccc4c(cnn4Cc4ccccc4)c3)c2cc1OC.Cl [GW282449A] 98%, COc1cc(C=NNc2ncnc3c2cnn3-c2ccccc2)ccc1O [GW513184X] 100%, COc1ccccc1-c1cc(/C=C2\C(=O)Nc3ncc(Br)cc32)cc(Br)c1O [GW442130X] 89%, CN1CCN(C(=O)c2ccc(NC(=O)Nc3ccc(N(C)c4ccnc(Nc5ccc(CS(C)(=O)=O)cc5)n4)cc3)cc2)CC1.Cl [GW830263A] 86%, O=C1Nc2ccc(C(=O)c3ccco3)cc2C1=Cc1cc(Cl)c(O)c(Cl)c1 [GW406108X] 90%, COc1cc(/C=N/Nc2ncnc3[nH]ncc23)ccc1O [GW578748X] 96%, Cc1cc(O)cc(C)c1/C=C/c1cncc(C(N)=O)c1 [GW435821X] 100%, CCS(=O)(=O)c1ccc(OC)c(Nc2ncc(-c3cccc(F)c3)o2)c1 [GW621970X] 95%, Cl.O=C(Nc1ccc(Oc2ccc3[nH]c(NC(=O)c4ccco4)nc3c2)cc1)Nc1cc(C(F)(F)F)ccc1F [GW683134A] 90%, Nc1ncnc2occ(-c3ccc(NC(=O)Nc4cc(C(F)(F)F)ccc4F)cc3)c12 [GW770249X] 100%, O=C(Nc1n[nH]c2nc(-c3ccc(O)cc3)c(Br)cc12)C1CC1 [SB-725317] 94%, CC1=C(C(=O)Nc2ccc3[nH]ncc3c2)C(c2ccc(Cl)c(Cl)c2)CC(=O)N1 (stereo not shown) [GSK299115A] 84%, NS(=O)(=O)c1ccc(N/N=C2\C(=O)Nc3ccc(Cl)cc32)cc1 [GW280670X] 100%, CC1=C(C(=O)Nc2ccc3[nH]ncc3c2)C(c2ccc3ccccc3c2)CC(=O)N1 (stereo not shown) [GSK270822A] 73%, COc1cccc(-c2c[nH]c3c(N/N=C/c4ccncc4)ncnc23)c1 [GW814408X] 100%, NS(=O)(=O)c1ccc(N/N=C2\C(=O)Nc3ccc(C(=O)NCCc4c[nH]cn4)cc32)cc1 [GW300660X] 100%, CN(C)CCNC(=O)Nc1ccc(N(C)c2ccnc(Nc3ccc(CS(C)(=O)=O)cc3)n2)cc1.Cl [GW830900A] 100%, COc1ccc2cc(-c3c(-c4ccncc4)nc(-c4ccc(S(C)(=O)=O)cc4C)n3C)ccc2c1 [SB-633825] 83%, NS(=O)(=O)c1ccc(N/N=C2\C(=O)Nc3ccc(-c4cnco4)cc32)cc1 [GW276655] 75%, CN(C)c1cc2c(Nc3ccc4c(cnn4Cc4ccccc4)c3)ncnc2cn1 [GW282974X] 100%, COc1ccc2c(-c3ccnc(Nc4cccc(OC(F)(F)F)c4)n3)cnn2n1 [GW810372X] 100%, Cl.O=C(O[C@H]1CN[C@H](C#Cc2cc3ncnc(Nc4ccc5c(cnn5Cc5ccccc5)c4)c3s2)C1)N1CCOCC1 [GSK200398A] 95%, CCS(=O)(=O)c1ccc(OC)c(Nc2ncc(-c3cccc(OC)c3)o2)c1 [GW580509X] 100%, CCc1ccc(Oc2nccc(-c3c(-c4ccc(F)cc4)ncn3C3CCNCC3)n2)cc1 [SB-242719] 91%, NS(=O)(=O)c1ccc(N/N=C2\C(=O)Nc3ccc(C(=O)NCc4ccncc4)cc32)cc1 [GW300657X] 80%, COc1ccc(COc2ccc(Cc3cnc(N)nc3N)cc2OC)cc1 [GW632580X] 95%, NS(=O)(=O)c1ccc(Nc2ncc(-c3ccccc3)o2)cc1 [GW572399X] 99%, COC(=O)Nc1nc2ccc(Oc3ccc(NC(=O)Nc4cc(C(F)(F)F)ccc4F)cc3)cc2s1.Cl [GW693917A] 100%, COc1cc(C)c(N(C)C(=O)CN(C)C)cc1Nc1nc(Nc2cccc(F)c2C(N)=O)c2cc[nH]c2n1 [GSK2219385] 98%, COc1cc(N2CCN(C(C)C)CC2)ccc1Nc1nc(Nc2ccc(F)cc2C(=O)NC[C@@H](O)CO)c2cc[nH]c2n1 [GSK1392956A] 93%, CC(C)COC(=O)c1ccc2c(c1)/C(=C/Nc1ccc(S(N)(=O)=O)cc1)C(=O)N2 [GW416981X] 100%, Cl.c1ccc(Cc2nc3ccc(Nc4ncnc5ccccc45)cc3[nH]2)cc1 [GR269666A] 100%, CCn1c(-c2nonc2N)nc2c(C#CC(C)(C)O)nc(OCCNC)cc21.Cl [GSK949675] 100%, COc1cc2ncn(-c3cc(O[C@H](C)c4ccccc4Cl)c(C(N)=O)s3)c2cc1OC [GSK237701A] 100%, COc1cccc(-n2ncc3c(N/N=C/c4ccncc4)ncnc32)c1 [GW784752X] 97%, C[C@@H](Oc1cc(-n2cnc3ccc(OC4CCN(C)CC4)cc32)sc1C(N)=O)c1ccccc1Cl [GSK579289A] 95%, Cl.O=C(Nc1ccc(Oc2ccc3[nH]c(NC(=O)c4ccccc4)nc3c2)cc1)Nc1cc(C(F)(F)F)ccc1F [GW709042A] 100%, C/C(Nc1ccc(S(N)(=O)=O)cc1)=C1/C(=O)Nc2ccccc21 [GW335962X] 93%
